# Reference: PubChem BioAssay (NCI)
# About 83,000 compounds went through this panel and 20% of them were active in at least one assay; those are over-represented in the sample as a whole.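 Single-dose data. Exposure time 48 hours. Values below 10 considered active.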 A number with no mark means an inactive call. Active and inactive are the calls of the source.
# Columns and labels:
# Assay in all cases: NCI-60 one-dose screen, 48 h (100 = growth as untreated, 0 = no growth, -100 = all killed)
# Conditions in all cases: 10 µM unless noted
# T-47D breast = tested on: T-47D breast
# BT-549 breast = tested on: BT-549 breast
# MDA-MB-435 melanoma = tested on: MDA-MB-435 melanoma
# SW-620 colon = tested on: SW-620 colon
# MCF7 breast = tested on: MCF7 breast
# HCT-116 colon = tested on: HCT-116 colon
# HCC-2998 colon = tested on: HCC-2998 colon
# KM12 colon = tested on: KM12 colon
SMILES,growth (T-47D breast),growth (BT-549 breast),growth (MDA-MB-435 melanoma),growth (SW-620 colon),growth (MCF7 breast),growth (HCT-116 colon),growth (HCC-2998 colon),growth (KM12 colon)
COc1ccc(Cn2cc3c(c2)-c2oncc2CC3)cc1OC,47.5%,59.4%,-46.2% (active),21.9%,7.49% (active),4.37% (active),-37.5% (active),5.46% (active)
NNC(=S)N1N=C(c2cc3ccccc3o2)CC1c1c[nH]c2ccccc12 (centres undefined),40.3%,32.2%,57.8%,43.8%,20.7%,23.8%,52%,37.4%
Cn1c2c(cc(S(=O)(=O)c3ccccc3)c1=O)CCc1c-2cnn1-c1ccc(Cl)cc1,-24.2% (active),-13.8% (active),16.2%,56.7%,-27.7% (active),53%,74.3%,92.2%
CCCCCCCCCCCCOC(=N)N(C)C,89.9%,96.7%,97.4%,98.8%,94.1%,87.6%,101%,101%
Cc1ccc2c(c1)C(=O)CCS2,106%,101%,104%,97.1%,93.3%,103%,99.6%,108%
c1ccc(-c2cn3ccnc3c(-c3ccc4ncn(C5CCCCC5)c4c3)n2)cc1,-11.1% (active),42.9%,71.3%,90.9%,62%,40.5%,103%,51%
O=C(O)c1occ(Cl)c1Cl,103%,130%,98.5%,104%,111%,116%,104%,110%
CC1(C)C(O)NC(Cl)=C(C#N)C1(C#N)C#N (centres undefined),106%,104%,113%,102%,107%,101%,90.4%,112%
CC(=O)Oc1cc2ccccc2cc1C(C)C,101%,112%,102%,99.7%,98%,97.1%,99.2%,118%
CC[C@@H](C)/C=C(C)/C=C/C(=O)c1c(O)c(-c2ccc(OC(=O)[C@@]34CC[C@@](C)(C(=O)O3)C4(C)C)cc2)cn(O)c1=O,34.7%,-0.686% (active),22.2%,37.3%,15.6%,17.1%,-10.3% (active),18.4%
CCn1cc(C(=O)O)c(=O)c2cc(F)c(N3CCN(S(=O)(=O)c4ccc(Cl)cc4)CC3)cc21,41.1%,12.6%,25.1%,24%,14.3%,4.8% (active),24.5%,4.3% (active)
COc1cc2c(c3c1c(=O)c1cccc(F)c1n3C)C=CC(C)(C)O2,89.2%,100%,94.9%,113%,44.6%,92.8%,101%,76.6%
CCOc1ccc2nc3ccc(Cl)cc3nc2c1,80.6%,90.7%,107%,91%,92.3%,88.1%,70.5%,94.5%
COc1ccc(OC)c(Cn2cc3c(c2-c2ccccc2)CCc2cnoc2-3)c1,32.2%,65.3%,-17.6% (active),37.4%,44.4%,43.2%,85.5%,33.3%
BrCCCOc1ccc(Oc2ccc(OCCCBr)cc2)cc1,113%,91%,107%,108%,97.9%,102%,119%,113%
COc1ccc(CNCCCN2C(=O)c3ccc4c5c(ccc(c35)C2=O)C(=O)N(CCCNCc2ccc(OC)c(OC)c2OC)C4=O)c(OC)c1OC,-40.1% (active),-90.5% (active),-87.5% (active),-94.6% (active),-85% (active),-71.2% (active),-92.8% (active),-89.9% (active)
O=C(CCC(=O)N(CCO)CCO)N(CCO)CCO,98.5%,93.5%,109%,106%,94.6%,95.7%,110%,99.8%

SMILES,growth (T-47D breast),growth (BT-549 breast),growth (MDA-MB-435 melanoma),growth (SW-620 colon),growth (MCF7 breast),growth (HCT-116 colon),growth (HCC-2998 colon),growth (KM12 colon)
COc1cc2c(cc1OC)C(Cc1cc(OC)c(OC)cc1[N+](=O)[O-])=NCC2,78.5%,56.6%,90.9%,82%,94%,62.2%,89.5%,88%
COc1ccc(C(=O)CN2C(=O)NC(c3ccccc3)(c3ccccc3)C2=O)cc1,95.2%,105%,104%,96.8%,102%,106%,106%,109%
COc1ccc(-c2cc(C#N)c(NNC(C)=O)[nH]2)cc1,165%,119%,107%,115%,110%,92%,105%,107%
CC(=O)O.[In],103%,105%,102%,106%,108%,106%,108%,104%
CCCCCN1CCN(C(CC(=O)c2ccccc2)C(=O)c2ccccc2)CC1 (centres undefined),101%,96.2%,95.5%,-100% (active),89.6%,77.4%,106%,102%
CCCCCCCCCCCCCCCCNC(=O)Nc1ccc(C)c(NC(=O)NCCCCCCCCCCCCCCCC)c1,104%,104%,105%,107%,101%,117%,110%,113%
CCOC(=O)c1c(C)oc2ncnc(Nc3ccc(C(=O)NCCc4ccccc4)cc3)c12,65.1%,67.3%,87.5%,105%,78.6%,64.8%,91.5%,89%
CCOC(=O)c1cc(C(=O)c2ccc(Br)cc2)n2cc(C)cc(C)c12,80.3%,79%,102%,103%,90%,75.3%,102%,98.9%
COc1cc2ncnc(-n3ncc4cc(NC(=O)Nc5ccc(Cl)c(Cl)c5)ccc43)c2cc1OC,-0.727% (active),-26.9% (active),-31.1% (active),-32.4% (active),-34.8% (active),23.9%,15.4%,0.483% (active)
COc1ccc(CN2C(=O)/C(=C\C(=O)c3ccc(OCCN4CCCC4)cc3)c3ccccc32)cc1,57.8%,92.5%,90.2%,3.07% (active),32.4%,18.5%,101%,85.4%
Oc1ccccc1\C=N/N=C/C=C/c1ccccc1,76.9%,91.4%,105%,106%,81.4%,103%,95.3%,92.8%
CCN(CC)CCNc1ncnc2c1cnn2-c1ccc(Cl)cc1,65%,95.1%,-34.8% (active),63%,75%,77.8%,82.7%,67.5%
CC[C@H](Nc1ncnc2nc[nH]c12)c1nc2cccc(NCc3ccc(C(=O)NO)o3)c2c(=O)n1-c1ccccc1,80.8%,86%,105%,107%,91.4%,96.9%,104%,103%
CNCCCNCCCCNCCCN1C(=O)c2ccc3c4c(ccc(c24)C1=O)C(=O)N(CCCNCc1ccccc1OC)C3=O,8.96% (active),57.8%,1.07% (active),19.8%,7.86% (active),11.1%,31.5%,12%
O=C(Nn1cnc2ccccc21)N1CCCC1,106%,96.5%,104%,109%,108%,85.1%,83.7%,116%
CCCNC(=O)Oc1ccc(/C(=C(/CC)Cc2ccccc2)c2ccc(OCCN(CC)CC)cc2)cc1,34.1%,97.4%,87.8%,70.9%,26.3%,49.1%,50%,69.2%
